Measured values as given in PubChem BioAssay AID2283131 (EPA ToxCast).
Records with an inconclusive call do not appear. Active and inactive are the calls of the source. How the source made its calls: active means hit-call score of the fitted dose curve at least 0.9, where 1 is the maximum; inconclusive means response in the unintended direction; inactive means score below 0.9.

What follows are molecules tested against human Bruton's Tyrosine Kinase (BTK), BTK (gene 695) (UniProt Q06187) (assay: NVS_ENZ_hBTK: NovaScreen (NVS) Enzymatic Assay for human Bruton's Tyrosine Kinase (BTK)).
Description: NVS_ENZ_hBTK is a biochemical, single-readout assay that uses extracted gene-proteins in a cell-free assay. Measurements were taken 1 hour after chemical dosing in a 96-well plate.NVS_ENZ_hBTK is one of one assay component(s) measured or calculated from the NVS_ENZ_hBTK assay. It is designed to make measurements of enzyme activity, a form of enzyme reporter, as detected with fluorescence intensity signals by Fluorescence and electrophoretic mobility shift technology.Data from the assay component NVS_ENZ_hBTK was analyzed into 1 assay endpoint. This assay endpoint, NVS_ENZ_hBTK, was analyzed in the positive analysis fitting direction relative to DMSO as the negative control and baseline of activity. Using a type of enzyme reporter, loss-of-signal activity can be used to understand changes in the enzymatic activity as they relate to the gene BTK. Furthermore, this assay endpoint can be referred to as a primary readout, because this assay has produced multiple assay endpoints where this one serves a enzymatic activity function. To generalize the intended target to other relatable targets, this assay endpoint is annotated to the kinase intended target family, where the subfamily is non-receptor tyrosine kinase.
Binding assays used specific radioligands (tritiated, iodinated) with non-radioactive competitive displacement ligands in agonist or antagonist protocols (as indicated) and various reference compounds and inhibitors to titrate specific binding to receptors and transporters. Most enzyme assays (CYPs, kinases, phosphatases, proteases, HDACs) used recombinant protein and specific substrates (fluorescence mostly, some colorimetric and radioactive) and inhibitors, followed by a biochemical separation of substrate and product. All assays for the biochemical HTS were initially run in duplicate at a single concentration (10 uM for CYP450 assays and 25 uM for all others). […] Each assay was run with positive and negative controls, and concurrent controls on every plate. The follow-up (secondary) screen tested active chemical-pairs in concentration series, as well as a few additional assays not tested in the primary screen, some selected negative inactives, and several cases re-run in the concentration series for confirmatory purposes.

Chain of human Bruton's Tyrosine Kinase (BTK), BTK (gene 695) (Q06187 whole entry, looked up): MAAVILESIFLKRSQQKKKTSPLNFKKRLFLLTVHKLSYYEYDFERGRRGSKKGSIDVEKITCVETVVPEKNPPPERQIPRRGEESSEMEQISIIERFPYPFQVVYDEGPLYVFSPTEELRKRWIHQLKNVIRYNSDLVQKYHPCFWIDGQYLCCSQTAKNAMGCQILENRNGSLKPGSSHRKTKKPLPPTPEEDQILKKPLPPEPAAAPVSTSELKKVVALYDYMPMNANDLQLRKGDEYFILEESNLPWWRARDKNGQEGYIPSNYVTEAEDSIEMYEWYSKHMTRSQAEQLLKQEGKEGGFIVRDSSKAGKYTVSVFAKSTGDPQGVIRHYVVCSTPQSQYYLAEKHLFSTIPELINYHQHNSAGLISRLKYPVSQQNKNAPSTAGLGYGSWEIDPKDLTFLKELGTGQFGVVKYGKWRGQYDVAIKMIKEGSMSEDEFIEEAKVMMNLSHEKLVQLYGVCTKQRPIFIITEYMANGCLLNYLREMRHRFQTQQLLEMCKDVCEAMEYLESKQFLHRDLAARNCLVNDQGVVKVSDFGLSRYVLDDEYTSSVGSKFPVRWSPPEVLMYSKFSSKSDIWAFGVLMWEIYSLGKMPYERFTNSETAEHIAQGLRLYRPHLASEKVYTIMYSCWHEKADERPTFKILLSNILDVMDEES

SMILES | outcome | AC50
N#Cc1c(Cl)c(Cl)c(Cl)c(C#N)c1Cl | inactive | 
Cc1ccccc1CO[C@@H]1C[C@@]2(C(C)C)CC[C@]1(C)O2 | inactive | 
Fc1ccc(Oc2ccnc3cc(Cl)cc(Cl)c23)cc1 | inactive | 
O=[N+]([O-])/N=C1\NCCN1Cc1ccc(Cl)nc1 | inactive | 
S=C1NCCN1 | inactive | 
CCCOc1nn(C(=O)NS(=O)(=O)c2ccccc2C(=O)OC)c(=O)n1C | inactive | 
CNC(=O)Oc1cccc2c1OC(C)(C)O2 | inactive | 
O=S(=O)(O)C(F)(F)C(F)(F)C(F)(F)C(F)(F)C(F)(F)C(F)(F)C(F)(F)C(F)(F)F |  | 17.4 µM (active)
O=C(O)C(F)(F)C(F)(F)C(F)(F)C(F)(F)C(F)(F)C(F)(F)C(F)(F)F | inactive | 
